According to the supplement of paper PMC13392028:
The full ranking holds about 4,100 sequences; the median of “RBNS R-value (6-mer enrichment in protein-bound RNA vs input library)” is about 0.99, and the highest 2% start at about 1.4. For the sample, the highest values were picked, then their nearest neighbours and some sequences at random.

Test system: PfIESI-1 RRM domain (Plasmodium falciparum ortholog aa 875-1232, GST fusion)
Assay: RBNS R-value (6-mer enrichment in protein-bound RNA vs input library) (ratio); higher = stronger binding preference; the methods of the paper give 50 / 100 / 500 nM protein instead
Summary of the method: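 GST-tagged RNA-recognition-motif regions of IESI-1 orthologues from three Plasmodium species were expressed in E. coli and purified. Protein was incubated at room temperature with a random 40-mer in vitro transcribed RNA library, captured on glutathione magnetic agarose beads and washed three times. Bound RNA and the input library were reverse transcribed and sequenced on a MiSeq. R-value is each 6-mer's enrichment in bound RNA over input, from the Burge lab pipeline, one replicate.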

Sequence | RBNS R-value (protein concentration: 250 nM) | RBNS R-value (protein concentration: 500 nM) | RBNS R-value (protein concentration: 1000 nM)
GCACGG | 1.02 | 0.986 | 1.05
CCUGAC | 1.14 | 1.07 | 1.12
ACACCU | 1.23 | 1.16 | 1.12
AUUGAU | 2.21 | 2.4 | 1.85
AGAGUC | 1.01 | 1.03 | 1.05
GAUUCC | 1.51 | 1.47 | 1.38
CCGAGC | 1.29 | 1.16 | 1.24
CAACUU | 0.893 | 0.889 | 0.886
GUUGAG | 0.972 | 0.963 | 1
UGAUAC | 1.59 | 1.68 | 1.47
AAAAAU | 1.07 | 1.29 | 1.16
UGAAAA | 1.16 | 1.3 | 1.22
CCAAAU | 0.978 | 1.04 | 0.995
GGCACC | 1.38 | 1.2 | 1.29
UGGAGC | 1.03 | 1 | 1.02
UUCGAG | 1.1 | 1.12 | 1.14
CCCGGU | 1.22 | 1.12 | 1.21
CCCGGG | 1.56 | 1.3 | 1.42
CGAGUC | 1.09 | 1.04 | 1.06
UAAAAA | 0.951 | 1.17 | 1.05
GCAUGA | 1.41 | 1.43 | 1.27

Sequence | RBNS R-value (protein concentration: 250 nM) | RBNS R-value (protein concentration: 500 nM) | RBNS R-value (protein concentration: 1000 nM)
UGGGUC | 0.985 | 0.933 | 1.01
GGUGAC | 0.986 | 0.987 | 1.01
CCCAGG | 1.27 | 1.21 | 1.27
CACCCG | 1.67 | 1.33 | 1.41
GCGCGA | 1.1 | 1.12 | 1.11
GGGAUG | 1.12 | 1.08 | 1.09
CAGGCA | 1.07 | 1.06 | 1.07
GAGUCA | 0.969 | 0.989 | 0.99
AAUUGU | 0.865 | 0.926 | 0.948
CCCUGU | 0.962 | 0.898 | 0.981
UAUUCU | 0.875 | 0.813 | 0.832
CCACAA | 0.988 | 0.991 | 1
UAGAUG | 1.1 | 1.17 | 1.07
AAUCAA | 0.817 | 0.94 | 0.899
ACUAGG | 0.943 | 0.956 | 0.957
GCCCGG | 1.38 | 1.2 | 1.31
UACAAA | 0.828 | 0.904 | 0.843
UUCUCC | 0.999 | 0.954 | 0.96
ACACCG | 1.17 | 1.12 | 1.15
CCCUCU | 0.993 | 0.894 | 0.949
AUUCCG | 1.2 | 1.14 | 1.16

Sequence | RBNS R-value (protein concentration: 250 nM) | RBNS R-value (protein concentration: 500 nM) | RBNS R-value (protein concentration: 1000 nM)
GGCACU | 1.11 | 1.03 | 1.07
UGAUCA | 1.2 | 1.26 | 1.17
CAGAUA | 0.988 | 1.03 | 0.99
UAUGGC | 1.09 | 1.06 | 0.988
GAGCGU | 0.994 | 0.96 | 0.986
GGUGAG | 1.02 | 1.02 | 1.02
ACCUGA | 1.51 | 1.48 | 1.37
CCAUGU | 0.923 | 0.903 | 0.916
GCAUGG | 0.998 | 0.987 | 1.04
CAUUGA | 1.33 | 1.37 | 1.22
CAUUAC | 0.794 | 0.766 | 0.761
GCUUGA | 1.36 | 1.4 | 1.28
UUCAUC | 0.934 | 0.912 | 0.924
AAUUAA | 0.748 | 0.862 | 0.797
GACCUC | 1.02 | 0.989 | 1.03
CUUGAU | 2.01 | 2.15 | 1.74
AUGUAG | 0.952 | 1.04 | 0.956
UUUUGC | 1.06 | 1.04 | 1.02
CUAGAG | 1.1 | 1.1 | 1.09
AACCCG | 1.38 | 1.25 | 1.29
GAUGAG | 1.61 | 1.68 | 1.43
